Measured values: PubChem BioAssay AID588463 (National Center for Advancing Translational Sciences (NCATS), 2011)
Among all 1,200 compounds or so, about 15 (1%) were called active. Entries that show only a call come without a potency. About 7% were inconclusive and are not listed. This is one part of a sample in which actives are shown more often than they occur. Calls come from the whole dose curve; as a rule, active = well fitted activation curve with a large enough effect; inconclusive = small, poorly fitted or top-dose-only effect; inactive = flat fitted curve, though single readings scatter.

biological target: Beta-2 adrenergic receptor (Homo sapiens) (UniProt P07550); assay: qHTS assay of beta-arrestin-biased ligands of beta2-adrenergic receptor: Hit Validation; conditions: cell-based beta-arrestin recruitment to beta2AR; Potency: activation; series mostly up to 46.1 µM
Sequence (P07550 whole entry, looked up): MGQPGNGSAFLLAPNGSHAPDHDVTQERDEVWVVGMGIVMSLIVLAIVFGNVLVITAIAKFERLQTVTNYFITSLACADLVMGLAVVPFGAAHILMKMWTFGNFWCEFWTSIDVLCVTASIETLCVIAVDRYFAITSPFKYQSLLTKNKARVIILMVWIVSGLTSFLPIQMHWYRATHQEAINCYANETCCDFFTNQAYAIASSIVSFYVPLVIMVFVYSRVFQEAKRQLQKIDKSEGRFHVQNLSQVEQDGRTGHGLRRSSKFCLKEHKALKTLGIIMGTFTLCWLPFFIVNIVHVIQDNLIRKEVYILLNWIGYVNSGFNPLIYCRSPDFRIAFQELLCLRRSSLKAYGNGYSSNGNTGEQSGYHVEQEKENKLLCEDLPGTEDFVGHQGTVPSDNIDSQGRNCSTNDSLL
Description: The concept of biased agonism is an emerging concept of molecular pharmacology which proposes that seven transmembrane receptors (7TMRs) or G protein-coupled receptors (GPCRs), exist in multiple signaling conformations and complexes and that ligands (either agonists or antagonists) can induce signaling biased responses for distinct signal transduction cascades.
Furthermore, accumulating evidence over the last decade has drawn attention to a novel function of beta-arrestins as signal transducers that scaffold various signaling molecules upon activation of 7TMRs. […] This beta-arrestin-biased signaling presumably leads to distinct physiological outcomes from those by G protein activation.
Additionally, the active receptor conformations which […] on this beta-arrestin signaling are likely different from those activating G protein signaling
The goal of this screening project will be to discover and optimize novel beta-arrestin-biased ligands for beta2-AR signaling. A luminescent cell-based assay for beta2-AR-mediated agonism, known as the Tango assay, has been validated in which ligand binding of a recombinant beta2-AR and subsequent recruitment of a recombinant beta-arrestin lead to the release of the transcriptional activator tTA, which upregulates transcription of a tTA-responsive luciferase gene.
NIH Molecular Libraries Probe Production Network [MLPCN]
NIH Chemical Genomics Center [NCGC]
PI: Bryan Roth (UNC) and Bob Lefkowitz (Duke)
NCGC Assay Protocol Summary:
Tango cells were dispensed into white, solid, tissue-culture-treated 1536-well plates at 1500 cells/well in DMEM, containing 1% fetal bovine serum (FBS). Then, 23 nL of compounds or DMSO were delivered to each well using a pin tool. Plates were incubated at 37 degrees C, 5% CO2 for 18 hr. Then 2.5 uL luminescent substrate mix (in-house prepared: 150 mM Tris-Cl, pH 7.6, 3 mM MgCl2, 1% Triton X-100, 5 mM DTT, 0.5 mM CoA, 0.15 mM ATP, 0.44 mM D-luciferin, final concentrations) was added to each well. Plates were then incubated for 15 minutes at room temperature, and subsequently measured on a ViewLux plate reader for luminescent signal using a clear filter with a 10 second exposure and 2x binning. The %Activity was determined from the corrected luminescence values.
Concentration-response curves were fitted to the signals arising from the resulting luminescence. The concentration-effect curves were then classified based on curve quality (r2), response magnitude and degree of measured activity, and compounds were subsequently categorized based on their curve class.
Keywords: biased agonism, beta2-AR, beta-arrestin, GPCR, 7TMR, Tango, luminescence, MLSMR, MLPCN, NIH Roadmap, qHTS, NCGC
Potency is the fitted concentration of half-maximal effect.

Row | Structure (SMILES) | Potency
1 | CCOC(=O)C1CCN(C(=O)Nc2c(-c3ccccc3)noc2C)CC1 | inactive
2 | CCCCCOCC1CC(C/C(C)=N/NC(N)=S)C(=O)O1 (configuration not stated) | inactive
3 | CN1CCN(C(c2cccnc2)c2ccc3cccnc3c2O)CC1 (configuration not stated) | inactive
4 | CCC1CCCCN1CC(=O)Nc1cc(C)nn1-c1nc(C)cc(C)n1 (configuration not stated) | inactive
5 | Cc1ccc(/C=C/C(=O)c2ccccc(=O)c2O)c(C)c1 | inactive
6 | S=C(N/N=C/c1ccc(Cl)c(Cl)c1)Nc1ccccc1Cl | inactive
7 | Cc1ccc(C2C3=C(CC(C)(C)CC3=O)NC3=C2C(=O)c2ccccc23)cc1 (configuration not stated) | inactive
8 | O=C(/C=C/c1ccc(Cl)cc1)NC(=S)Nc1ccccc1C(=O)O | inactive
9 | O=[N+]([O-])c1ccc(OCC(O)CN(C2CCCCC2)C2CCCCC2)cc1 (configuration not stated) | inactive
10 | Cc1ccccc1NC(=O)c1c([N+](=O)[O-])c(C(C)(C)C)nn1C | inactive
11 | CCOc1ccccc1C1C2CCCCC2(O)CCN1C(=O)c1cccs1 (configuration not stated) | inactive
12 | O=C(N/N=C/C(Br)=C\c1ccccc1)c1n[nH]c2c1CCC2 | inactive
13 | CN1CCN(C(=S)NC(=O)c2ccc(Br)cc2)CC1 | inactive
14 | Cc1ccc(S(=O)(=O)Nc2cccnc2)cc1 | inactive
15 | CCCCC(=O)NC(c1cccc([N+](=O)[O-])c1)c1c(OC(C)=O)ccc2ccccc12 (configuration not stated) | inactive
16 | Cc1ccc(SCc2cc(=O)[nH]c(/N=C(\N)Nc3ccc(C)c(C)c3)n2)cc1 | inactive
17 | Cc1cc(-c2n[nH]c(=S)n2/N=C/C(Cl)=C/c2ccccc2)n[nH]1 | inactive
18 | CCc1cc(=O)oc2cc3occ(C)c3cc12 | inactive
19 | CCCCOc1ccc(C(O)(CCC)CCN2CCOCC2)cc1 (configuration not stated) | inactive
20 | CCCNC(=O)c1ccc(N2CCC3(CC2)CC(c2cccc(Br)c2)=NO3)c(NC(=O)c2ccc(Br)cc2)c1 | inactive
21 | CC(c1ccccc1)n1c(-c2ccc(C(C)(C)C)cc2)n[nH]c1=S (configuration not stated) | inactive

Row | Structure (SMILES) | Potency
22 | Cc1cccc(NC(=S)NC(=O)c2cccs2)n1 | inactive
23 | O=c1ccc(S(=O)(=O)N2CCCC2)c[nH]1 | inactive
24 | S=C(NCc1ccccn1)Nc1ccc(Cl)c(Cl)c1 | inactive
25 | COc1ccc(OC)c(NC(=O)Cn2c(CCC(=O)O)ccc2-c2ccccc2)c1 | inactive
26 | COc1ccc(-c2c(-c3ccccc3)c(C(=O)C(=O)NCCCN(C)C)n3ccc4cc(OC)c(OC)cc4c23)cc1OC | inactive
27 | COc1ccc2ccccc2c1/C=N/NC(=S)NCCN1CCOCC1 | inactive
28 | Cc1ccc(C2=NOC(C)(c3nnc(-c4ccc(F)cc4)o3)C2)cc1 (configuration not stated) | inactive
29 | CCNC(=S)N/N=C/c1sccc1C | inactive
30 | Cc1c(C(=O)OC2CCC(C)CC2)[nH]c2c1C(=O)CCC2 (configuration not stated) | inactive
31 | COC(=O)C1=C(C)NC(=S)NC1c1ccc(-c2cc(Cl)ccc2Cl)o1 (configuration not stated) | inactive
32 | Cc1ccc(N=C2NC(=O)/C(=C/C=C/c3ccco3)S2)cc1 | inactive
33 | CCOC(=O)C1=C(C)N=c2s/c(=C3/C(=O)Nc4ccccc43)c(=O)n2C1c1ccc(C)cc1 (configuration not stated) | inactive
34 | CCC(=O)N1CCC2(CC1)Oc1ccc(Cl)cc1C(=O)C21CC(c2ccccc2)=NO1 (configuration not stated) | 20.6 µM (active)
35 | Cc1ccc(C)c(NC(=S)NNc2ccc(F)cc2F)c1 | inactive
36 | CC1=NN(C(N)=S)C(=O)C1N=Nc1ccc([N+](=O)[O-])cc1 (configuration not stated) | inactive
37 | COc1ccc(Cl)cc1C(Nc1cccnc1)c1ccc2cccnc2c1O (configuration not stated) | 16.4 µM (active)
38 | COCCNC(=S)N/N=C(\C)c1ccc(Cl)c(Cl)c1 | inactive
39 | CC(=O)Nc1nonc1NC(=O)CSc1nc2ccccc2o1 | inactive
40 | COc1ccc(N/C=C/C(=O)C(F)(F)F)cc1 | inactive
41 | Cc1cccc(NNC(=S)Nc2c(C)cccc2C)c1 | inactive
42 | CC(=O)/C(=N\Nc1ccc(Cl)cc1Cl)Sc1cccc2cccnc12 | inactive

Row | Structure (SMILES) | Potency
43 | C/C(=N\NC(=S)NC(C)C)c1ccccc1 | inactive
44 | CC(C)c1nnc(NC(=O)c2cnccn2)s1 | inactive
45 | CNC(=S)N/N=C1\CC(c2ccccc2)Oc2ccccc21 (configuration not stated) | inactive
46 | COc1ccc2c(c1)c1ncn(CCN3CCCCC3)c(=O)c1n2C | inactive
47 | O=C(Oc1c(CN2CCOCC2)cc(Cl)c2cccnc12)c1ccccc1Br | inactive
48 | CCCCn1c(Cc2ccccc2)n[nH]c1=S | inactive
49 | CCOc1ccc2nc(NC(=S)N(C)C)sc2c1 | inactive
50 | C/C=C/C=N/NC(=O)CN(c1ccc(Br)cc1)S(=O)(=O)c1ccccc1 | inactive
51 | COc1ccccc1NS(=O)(=O)c1cc(NC(=O)CNC(=O)c2ccc(C)s2)ccc1Cl | inactive
52 | CCc1ccc(CNc2ccc(O)cc2)cc1 | inactive
53 | CCCCCC1CCC(c2n[nH]c(=S)n2C)CC1 (configuration not stated) | inactive
54 | CCCC(=O)NC(c1ccccc1OC)c1ccc2cccnc2c1O (configuration not stated) | inactive
55 | CCOC(=O)C1CCN(Cc2cnc(Oc3ccc(N)cc3)s2)CC1 | inactive
56 | COC(=O)c1cc(Br)c(=O)n(CCc2ccc(O)cc2)c1 | inactive
57 | CCCCOc1ccc(NC(=O)CSc2cccc3cccnc23)cc1 | inactive
58 | O=C(O)c1ccc(C2Nc3ccccc3C(=O)N2Cc2ccccc2)cc1 (configuration not stated) | inactive
59 | CCCC(=O)NC(c1ccc(OC)cc1)c1ccc2cccnc2c1O (configuration not stated) | 4.11 µM (active)
60 | CCOc1ccc(/C=N/NC(=O)Cc2csc(Nc3cccc(C(F)(F)F)c3)n2)c(OCC)c1 | inactive
61 | CCN(CC)C(=O)[C@H]1C[C@H](CC(=O)NCc2cccc(C(F)(F)F)c2)C(=O)N2CCc3c([nH]c4cc(-c5ccco5)ccc34)[C@]12C | inactive
62 | CCOC(=O)C1=C(C)N(c2ccc(OC)cc2)C(=O)/C1=C\c1ccc(O)c(OCC)c1 | inactive
